# Data from article PMC7862700, “An all-to-all approach to the identification of sequence-specific readers for epigenetic DNA modifications on cytosine”.
# Tests used:
# Test in all cases: DAPPL (digital affinity profiling via proximity ligation, sequencing); 10 mM Tris-HCl pH 7.5, 50 mM NaCl, 1 mM DTT, 4% glycerol, room temperature, 30 min; GST-TFs on glutathione beads, 16-mer random dsDNA library, 0.1% formaldehyde crosslink after washing; high values mean tight binding
# Settings in all cases: protein: recombinant; tags: N-terminal GST; dsDNA, one strand shown
# [1] = target: T1, FLI1 (Homo sapiens, UniProt Q01543 1-452)
# T1 sequence: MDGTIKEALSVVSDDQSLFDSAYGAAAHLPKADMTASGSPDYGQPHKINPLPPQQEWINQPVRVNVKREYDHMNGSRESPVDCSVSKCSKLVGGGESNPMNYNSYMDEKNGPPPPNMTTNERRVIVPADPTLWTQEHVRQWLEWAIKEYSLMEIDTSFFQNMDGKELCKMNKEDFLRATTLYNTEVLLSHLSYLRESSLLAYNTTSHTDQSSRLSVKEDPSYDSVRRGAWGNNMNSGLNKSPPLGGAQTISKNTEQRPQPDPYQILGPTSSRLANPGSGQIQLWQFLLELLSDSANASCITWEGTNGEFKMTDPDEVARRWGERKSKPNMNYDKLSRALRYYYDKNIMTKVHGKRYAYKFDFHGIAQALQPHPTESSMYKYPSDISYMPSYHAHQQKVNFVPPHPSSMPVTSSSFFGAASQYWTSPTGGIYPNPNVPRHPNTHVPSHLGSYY
# Method in brief: (§1)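 The binding signal reported is, for every hexamer, its read frequency for a factor over its read frequency for the tag-only sample. Reads came from pools of yeast-expressed, GST-fused human transcription factors on glutathione beads, barcoded with DNA and mixed with that sample, which were incubated with 200 nmole of a random double-stranded 16-mer DNA library in Tris/NaCl/DTT/glycerol buffer at room temperature for 30 min. After washing, the pools were crosslinked with 0.1% formaldehyde, proximity-ligated with BsaI/T4 ligase for 1 h at 37 °C, PCR-amplified and sequenced on an Illumina NextSeq500.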
# [2] = target: T2, ELK1 (Homo sapiens, UniProt P19419 1-428)
# T2 sequence: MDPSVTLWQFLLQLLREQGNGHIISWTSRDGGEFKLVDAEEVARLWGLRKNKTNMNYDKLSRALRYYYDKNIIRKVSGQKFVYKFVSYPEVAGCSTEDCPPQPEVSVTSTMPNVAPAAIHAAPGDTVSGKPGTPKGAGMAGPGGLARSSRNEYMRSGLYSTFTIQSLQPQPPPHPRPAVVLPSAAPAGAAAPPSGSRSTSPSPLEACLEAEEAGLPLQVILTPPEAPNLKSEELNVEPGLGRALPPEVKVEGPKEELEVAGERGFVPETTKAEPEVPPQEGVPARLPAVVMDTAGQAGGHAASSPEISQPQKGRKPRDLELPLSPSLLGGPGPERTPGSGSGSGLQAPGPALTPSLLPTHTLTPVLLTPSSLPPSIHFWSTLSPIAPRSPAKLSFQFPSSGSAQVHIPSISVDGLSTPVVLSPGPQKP
# Method in brief: as §1
# [3] = target: T3, GABPA (Homo sapiens, UniProt Q06546 1-454)
# T3 sequence: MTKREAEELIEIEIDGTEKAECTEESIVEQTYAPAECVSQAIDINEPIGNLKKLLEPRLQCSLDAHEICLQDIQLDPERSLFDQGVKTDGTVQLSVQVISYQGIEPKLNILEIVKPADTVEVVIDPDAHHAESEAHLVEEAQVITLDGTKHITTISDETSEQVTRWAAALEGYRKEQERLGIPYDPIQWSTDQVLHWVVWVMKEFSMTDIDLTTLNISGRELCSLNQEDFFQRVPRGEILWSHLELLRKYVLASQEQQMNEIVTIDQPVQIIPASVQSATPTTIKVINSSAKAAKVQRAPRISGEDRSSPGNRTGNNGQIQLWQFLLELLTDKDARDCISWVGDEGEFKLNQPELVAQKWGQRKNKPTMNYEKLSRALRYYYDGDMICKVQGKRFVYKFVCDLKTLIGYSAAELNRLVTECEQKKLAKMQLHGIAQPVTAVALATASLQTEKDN
# Method in brief: as §1
# [4] = target: T4, ERG (Homo sapiens, UniProt P11308 1-479)
# T4 sequence: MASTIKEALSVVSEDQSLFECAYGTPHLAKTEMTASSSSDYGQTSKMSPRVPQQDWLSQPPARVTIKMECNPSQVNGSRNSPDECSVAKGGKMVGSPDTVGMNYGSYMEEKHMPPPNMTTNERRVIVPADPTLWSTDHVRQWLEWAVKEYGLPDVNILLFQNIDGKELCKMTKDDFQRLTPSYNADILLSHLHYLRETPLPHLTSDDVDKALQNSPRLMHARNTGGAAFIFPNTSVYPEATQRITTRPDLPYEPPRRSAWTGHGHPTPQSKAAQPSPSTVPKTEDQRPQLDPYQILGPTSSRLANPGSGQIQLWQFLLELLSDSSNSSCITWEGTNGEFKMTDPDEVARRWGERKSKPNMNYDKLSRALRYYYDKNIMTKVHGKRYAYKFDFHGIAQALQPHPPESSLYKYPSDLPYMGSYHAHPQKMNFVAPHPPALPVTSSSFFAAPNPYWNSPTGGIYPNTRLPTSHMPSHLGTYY
# Method in brief: as §1
# [5] = target: ELF1 (Homo sapiens, UniProt P32519 1-619)
# Method in brief: as §1
# [6] = target: T5, EHF (Homo sapiens, UniProt Q9NZC4 1-300)
# T5 sequence: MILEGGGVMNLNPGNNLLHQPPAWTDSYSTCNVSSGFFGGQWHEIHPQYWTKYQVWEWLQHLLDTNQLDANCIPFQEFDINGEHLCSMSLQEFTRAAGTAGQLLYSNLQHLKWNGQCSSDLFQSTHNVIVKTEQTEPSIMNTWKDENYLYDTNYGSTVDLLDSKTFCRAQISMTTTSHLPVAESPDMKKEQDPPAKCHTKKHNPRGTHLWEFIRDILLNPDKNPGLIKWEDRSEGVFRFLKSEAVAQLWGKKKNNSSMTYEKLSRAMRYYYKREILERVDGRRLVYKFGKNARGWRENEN
# Method in brief: as §1
# [7] = target: SPI1 (Homo sapiens, UniProt P17947 1-270)
# Method in brief: as §1
# [8] = target: SPIB (Homo sapiens, UniProt Q01892 1-262)
# Method in brief: as §1
# [9] = target: T6, ELK3 (Homo sapiens, UniProt P41970 1-407)
# T6 sequence: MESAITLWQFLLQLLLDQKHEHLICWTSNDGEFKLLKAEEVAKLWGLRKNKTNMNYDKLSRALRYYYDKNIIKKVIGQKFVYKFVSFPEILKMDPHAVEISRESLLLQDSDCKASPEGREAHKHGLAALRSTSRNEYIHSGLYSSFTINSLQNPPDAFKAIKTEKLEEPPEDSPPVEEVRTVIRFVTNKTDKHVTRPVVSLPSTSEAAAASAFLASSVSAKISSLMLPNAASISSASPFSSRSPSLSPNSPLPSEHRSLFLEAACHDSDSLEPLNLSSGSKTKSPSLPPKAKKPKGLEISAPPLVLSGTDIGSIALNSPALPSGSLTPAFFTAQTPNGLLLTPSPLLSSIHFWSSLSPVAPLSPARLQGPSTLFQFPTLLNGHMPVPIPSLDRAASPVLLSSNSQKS
# Method in brief: as §1
# [10] = target: T7, FEV (Homo sapiens, UniProt Q99581 1-238)
# T7 sequence: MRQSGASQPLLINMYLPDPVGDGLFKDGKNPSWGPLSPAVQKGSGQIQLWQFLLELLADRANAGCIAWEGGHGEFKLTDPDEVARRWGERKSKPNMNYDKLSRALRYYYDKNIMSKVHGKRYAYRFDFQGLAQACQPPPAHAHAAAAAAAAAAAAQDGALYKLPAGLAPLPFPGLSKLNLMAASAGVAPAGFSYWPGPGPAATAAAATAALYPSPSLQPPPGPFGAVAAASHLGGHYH
# Method in brief: as §1
# [11] = target: ETV5 (Homo sapiens, UniProt P41161 1-510)
# Method in brief: as §1
# [12] = target: T8, SPIC (Homo sapiens, UniProt Q8N5J4 1-248)
# T8 sequence: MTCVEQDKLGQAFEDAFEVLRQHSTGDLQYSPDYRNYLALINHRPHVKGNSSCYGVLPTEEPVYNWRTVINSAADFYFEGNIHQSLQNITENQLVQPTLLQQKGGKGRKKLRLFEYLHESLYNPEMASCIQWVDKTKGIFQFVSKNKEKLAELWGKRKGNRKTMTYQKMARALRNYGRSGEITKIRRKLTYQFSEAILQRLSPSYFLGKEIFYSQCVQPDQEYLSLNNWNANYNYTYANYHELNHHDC
# Method in brief: as §1
# [13] = target: ELF4 (Homo sapiens, UniProt Q99607 1-663)
# Method in brief: as §1
# [14] = target: ETV1 (Homo sapiens, UniProt P50549 1-477)
# Method in brief: as §1
# [15] = target: T9, ETV3L (Homo sapiens, UniProt Q6ZN32 1-361)
# T9 sequence: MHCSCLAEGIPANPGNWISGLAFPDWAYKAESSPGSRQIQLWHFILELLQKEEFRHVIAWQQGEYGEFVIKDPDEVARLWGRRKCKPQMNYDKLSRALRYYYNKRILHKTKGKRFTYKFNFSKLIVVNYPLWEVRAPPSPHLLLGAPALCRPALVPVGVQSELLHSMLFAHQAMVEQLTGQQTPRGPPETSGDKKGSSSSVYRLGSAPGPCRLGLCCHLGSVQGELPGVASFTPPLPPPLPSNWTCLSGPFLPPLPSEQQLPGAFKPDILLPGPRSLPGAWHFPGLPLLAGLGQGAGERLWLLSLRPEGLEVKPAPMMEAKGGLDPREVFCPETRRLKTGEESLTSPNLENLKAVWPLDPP
# Method in brief: as §1
# [16] = target: T10, ETS2 (Homo sapiens, UniProt P15036 1-469)
# T10 sequence: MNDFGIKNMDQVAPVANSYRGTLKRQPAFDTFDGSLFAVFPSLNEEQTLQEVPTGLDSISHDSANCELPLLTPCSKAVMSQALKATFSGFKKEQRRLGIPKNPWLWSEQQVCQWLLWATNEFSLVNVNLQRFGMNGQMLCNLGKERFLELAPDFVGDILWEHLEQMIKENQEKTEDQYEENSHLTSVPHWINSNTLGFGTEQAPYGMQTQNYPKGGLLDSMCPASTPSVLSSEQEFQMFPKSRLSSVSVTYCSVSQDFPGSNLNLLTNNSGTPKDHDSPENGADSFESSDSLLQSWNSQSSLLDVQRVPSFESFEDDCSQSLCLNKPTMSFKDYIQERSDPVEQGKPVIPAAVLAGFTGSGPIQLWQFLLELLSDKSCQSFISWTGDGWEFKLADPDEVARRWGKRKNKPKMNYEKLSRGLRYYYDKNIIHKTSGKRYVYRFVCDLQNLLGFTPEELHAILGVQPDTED
# Method in brief: as §1
# [17] = target: T11, SPDEF (Homo sapiens, UniProt O95238 1-335)
# T11 sequence: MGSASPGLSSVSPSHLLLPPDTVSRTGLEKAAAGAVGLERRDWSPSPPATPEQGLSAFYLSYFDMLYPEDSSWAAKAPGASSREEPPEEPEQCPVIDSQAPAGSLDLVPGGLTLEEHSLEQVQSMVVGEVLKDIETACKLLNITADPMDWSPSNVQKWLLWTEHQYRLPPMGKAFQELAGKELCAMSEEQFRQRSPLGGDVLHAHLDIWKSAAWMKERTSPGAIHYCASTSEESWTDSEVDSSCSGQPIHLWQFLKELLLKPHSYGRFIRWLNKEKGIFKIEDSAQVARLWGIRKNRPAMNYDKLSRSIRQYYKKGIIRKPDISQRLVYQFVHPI
# Method in brief: as §1
# [18] = target: T12, ETV3 (Homo sapiens, UniProt P41162-2 1-143)
# T12 sequence: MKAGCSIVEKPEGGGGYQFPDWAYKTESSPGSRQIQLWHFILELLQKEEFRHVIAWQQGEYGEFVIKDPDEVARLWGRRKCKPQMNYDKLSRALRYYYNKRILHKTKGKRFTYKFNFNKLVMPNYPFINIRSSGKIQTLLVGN
# Method in brief: as §1
# [19] = target: ETV6 (Homo sapiens, UniProt P41212 1-452)
# Method in brief: as §1
# Sequence of ELF4 (Q99607 whole entry): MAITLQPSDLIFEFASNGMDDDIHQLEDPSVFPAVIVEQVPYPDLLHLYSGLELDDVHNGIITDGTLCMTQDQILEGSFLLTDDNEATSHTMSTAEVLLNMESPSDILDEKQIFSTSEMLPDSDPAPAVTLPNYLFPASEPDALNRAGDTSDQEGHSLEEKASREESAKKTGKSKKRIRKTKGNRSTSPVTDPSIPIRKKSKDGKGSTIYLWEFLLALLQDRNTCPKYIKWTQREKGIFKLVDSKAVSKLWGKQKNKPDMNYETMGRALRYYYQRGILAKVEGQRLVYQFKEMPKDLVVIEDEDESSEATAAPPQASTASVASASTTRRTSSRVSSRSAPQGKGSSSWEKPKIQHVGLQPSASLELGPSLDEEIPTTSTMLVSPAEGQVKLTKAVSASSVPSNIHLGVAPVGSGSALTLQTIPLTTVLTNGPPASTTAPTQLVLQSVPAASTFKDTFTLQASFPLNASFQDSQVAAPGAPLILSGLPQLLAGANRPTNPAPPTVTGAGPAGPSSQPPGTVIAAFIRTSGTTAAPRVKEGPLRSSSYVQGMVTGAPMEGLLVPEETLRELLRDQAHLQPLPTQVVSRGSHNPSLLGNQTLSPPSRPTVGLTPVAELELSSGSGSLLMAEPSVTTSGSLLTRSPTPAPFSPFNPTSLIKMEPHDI
# Sequence of ETV6 (P41212 whole entry): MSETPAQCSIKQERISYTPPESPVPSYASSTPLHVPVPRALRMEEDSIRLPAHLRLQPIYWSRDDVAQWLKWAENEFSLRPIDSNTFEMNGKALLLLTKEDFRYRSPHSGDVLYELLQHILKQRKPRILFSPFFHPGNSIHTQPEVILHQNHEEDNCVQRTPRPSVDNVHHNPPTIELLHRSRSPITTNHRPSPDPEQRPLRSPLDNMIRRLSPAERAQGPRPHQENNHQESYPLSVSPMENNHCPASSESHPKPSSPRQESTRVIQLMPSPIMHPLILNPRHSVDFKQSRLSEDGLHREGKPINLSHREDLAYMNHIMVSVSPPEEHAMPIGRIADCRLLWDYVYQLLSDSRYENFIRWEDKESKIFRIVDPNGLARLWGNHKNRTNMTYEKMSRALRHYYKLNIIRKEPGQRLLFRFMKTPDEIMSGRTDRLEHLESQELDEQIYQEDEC
# Sequence of SPIB (Q01892 whole entry): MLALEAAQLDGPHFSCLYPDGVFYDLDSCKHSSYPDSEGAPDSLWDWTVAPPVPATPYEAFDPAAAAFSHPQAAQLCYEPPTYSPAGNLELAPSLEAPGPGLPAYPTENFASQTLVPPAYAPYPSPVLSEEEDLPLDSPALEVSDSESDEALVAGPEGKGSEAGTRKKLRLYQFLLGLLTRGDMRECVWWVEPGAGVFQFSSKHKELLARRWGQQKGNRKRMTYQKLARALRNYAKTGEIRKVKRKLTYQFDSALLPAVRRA
# Sequence of ELF1 (P32519 whole entry): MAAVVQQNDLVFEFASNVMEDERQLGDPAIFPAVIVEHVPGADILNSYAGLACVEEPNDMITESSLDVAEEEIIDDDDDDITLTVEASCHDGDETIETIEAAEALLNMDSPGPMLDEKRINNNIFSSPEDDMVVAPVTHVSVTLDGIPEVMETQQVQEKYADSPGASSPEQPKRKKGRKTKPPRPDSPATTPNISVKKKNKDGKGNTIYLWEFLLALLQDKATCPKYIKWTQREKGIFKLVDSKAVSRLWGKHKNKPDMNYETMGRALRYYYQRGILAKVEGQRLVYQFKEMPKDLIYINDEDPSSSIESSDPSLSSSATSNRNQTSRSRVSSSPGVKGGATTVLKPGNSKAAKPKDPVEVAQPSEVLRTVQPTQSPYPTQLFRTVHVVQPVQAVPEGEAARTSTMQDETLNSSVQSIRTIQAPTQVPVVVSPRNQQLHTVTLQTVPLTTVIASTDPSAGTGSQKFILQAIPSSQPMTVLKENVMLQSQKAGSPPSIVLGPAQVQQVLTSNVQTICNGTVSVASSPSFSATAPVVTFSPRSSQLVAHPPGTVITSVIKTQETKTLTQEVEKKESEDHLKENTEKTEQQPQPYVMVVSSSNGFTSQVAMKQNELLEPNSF
# Sequence of ETV1 (P50549 whole entry): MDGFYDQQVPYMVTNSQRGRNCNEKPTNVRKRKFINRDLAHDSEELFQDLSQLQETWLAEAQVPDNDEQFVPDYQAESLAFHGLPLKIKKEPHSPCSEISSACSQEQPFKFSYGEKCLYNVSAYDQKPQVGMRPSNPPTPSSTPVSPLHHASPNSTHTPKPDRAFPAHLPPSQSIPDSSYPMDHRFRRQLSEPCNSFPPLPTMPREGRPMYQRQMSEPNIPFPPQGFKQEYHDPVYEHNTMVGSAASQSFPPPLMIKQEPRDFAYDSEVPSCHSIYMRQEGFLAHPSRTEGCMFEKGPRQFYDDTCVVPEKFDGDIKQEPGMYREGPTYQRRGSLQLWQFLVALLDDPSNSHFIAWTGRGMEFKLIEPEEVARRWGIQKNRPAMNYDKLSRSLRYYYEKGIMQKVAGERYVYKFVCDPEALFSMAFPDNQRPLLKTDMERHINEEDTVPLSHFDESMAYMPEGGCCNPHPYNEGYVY
# Sequence of ETV5 (P41161 whole entry): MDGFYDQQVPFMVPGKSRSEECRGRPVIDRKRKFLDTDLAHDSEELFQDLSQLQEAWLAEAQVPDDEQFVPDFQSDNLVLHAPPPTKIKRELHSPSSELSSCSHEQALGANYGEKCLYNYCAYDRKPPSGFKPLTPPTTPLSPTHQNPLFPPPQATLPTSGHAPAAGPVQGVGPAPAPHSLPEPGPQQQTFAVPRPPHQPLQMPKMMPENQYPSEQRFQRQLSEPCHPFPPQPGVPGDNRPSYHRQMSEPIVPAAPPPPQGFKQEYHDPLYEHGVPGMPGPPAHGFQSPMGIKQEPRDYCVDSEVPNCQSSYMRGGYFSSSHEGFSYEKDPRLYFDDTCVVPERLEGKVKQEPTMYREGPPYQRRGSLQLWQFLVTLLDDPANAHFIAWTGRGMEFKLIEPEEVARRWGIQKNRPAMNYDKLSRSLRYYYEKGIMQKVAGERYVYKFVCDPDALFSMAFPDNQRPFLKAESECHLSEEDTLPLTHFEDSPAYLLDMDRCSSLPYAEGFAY
sequence,measurement,setting,value
TTGCCG,binding signal,[1],"1.2 fold enrichment (6-mer frequency, TF over GST control)"
same,binding signal,[2],"1.14 fold enrichment (6-mer frequency, TF over GST control)"
same,binding signal,[3],"1.16 fold enrichment (6-mer frequency, TF over GST control)"
same,binding signal,[4],"1.04 fold enrichment (6-mer frequency, TF over GST control)"
same,binding signal,[5],"1.03 fold enrichment (6-mer frequency, TF over GST control)"
same,binding signal,[6],"1.19 fold enrichment (6-mer frequency, TF over GST control)"
same,binding signal,[7],"1.12 fold enrichment (6-mer frequency, TF over GST control)"
same,binding signal,[8],"1.12 fold enrichment (6-mer frequency, TF over GST control)"
same,binding signal,[9],"1.07 fold enrichment (6-mer frequency, TF over GST control)"
same,binding signal,[10],"1.12 fold enrichment (6-mer frequency, TF over GST control)"
same,binding signal,[11],"1.12 fold enrichment (6-mer frequency, TF over GST control)"
same,binding signal,[12],"1.08 fold enrichment (6-mer frequency, TF over GST control)"
same,binding signal,[13],"1.12 fold enrichment (6-mer frequency, TF over GST control)"
same,binding signal,[14],"1.09 fold enrichment (6-mer frequency, TF over GST control)"
same,binding signal,[15],"1.11 fold enrichment (6-mer frequency, TF over GST control)"
same,binding signal,[16],"1.12 fold enrichment (6-mer frequency, TF over GST control)"
same,binding signal,[17],"1.13 fold enrichment (6-mer frequency, TF over GST control)"
same,binding signal,[18],"1.1 fold enrichment (6-mer frequency, TF over GST control)"
same,binding signal,[19],"1.08 fold enrichment (6-mer frequency, TF over GST control)"
